Experiment [1] can be described thus: A CellTox Green Cytotoxicity Assay to monitor cytotoxicity in HEK293 cells - 40 hour (AID 1224871). Note: nearly all actives have a fitted effect of over 45% in size. Summed up:
(§1)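 Cells (HEK293, 600/well) and dye reagent are dispensed together. After 5 h at 37 C, 23 nL compound is pinned in. Plates stay at 37 C for 40 h with fluorescence read at 0h, 8h, 16h, 24h, 32h and 40h.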

The nature of experiment [2]: qHTS RealTime-Glo MT Cell Viability Assay in HepG2 cells - 8 hour (AID 1224873). Note: nearly all actives have a fitted effect of over 55% in size. Summed up:
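HepG2 cells (600/well) mixed with RealTime-Glo MT reagent, settled 5 h at 37 C/5% CO2 before compound addition. Nonlytic NanoLuc luminescence from viable-cell prosubstrate reduction read repeatedly during 40 h treatment at 37 C.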
On the technique in general: Quantitative high-throughput screening tests each substance at several concentrations.

The nature of experiment [3]: qHTS RealTime-Glo MT Cell Viability Assay in HEK293 cells - 40 hour (AID 1224874). Note: nearly all actives have a fitted effect of over 50% in size. Note: potency is the fitted concentration of half-maximal effect. Conditions: RealTime-Glo luminescence; max response: stronger effect = lower value. Put shortly: (§2)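 Real-time viability in HEK293: signal arises when living cells convert a prosubstrate for NanoLuc in the medium, so luminescence tracks viable cell number. Compound (23 nL, DMSO) added 5 h post-seeding; kinetic reads at 0–40 h, 37 C.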

Experiment [4] is described as follows: A CellTox Green Cytotoxicity Assay to monitor cytotoxicity in HEK293 cells - 24 hour (AID 1224875). Note: series mostly up to about 77 µM; nearly all actives have a fitted effect of over 45% in size. Summed up:
as §1

Experiment [5] can be described thus: A CellTox Green Cytotoxicity Assay to monitor cytotoxicity in HepG2 cells - 16 hour (AID 1224876). Note: nearly all actives have a fitted effect of over 45% in size. Summed up:
(§3)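 Cells and non-lytic dye reagent are dispensed together (600 HepG2 cells/well) and incubated 5 h before DMSO compound transfer. Kinetic fluorescence is then recorded in the same wells during 40 h at 37 C.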

Experiment [6] in a line: qHTS RealTime-Glo MT Cell Viability Assay in HepG2 cells - 32 hour (AID 1224877). Note: nearly all actives have a fitted effect of over 55% in size. Summed up: (§4)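 Real-time, nonlytic viability: 600 HepG2 cells/well mixed with NanoLuc enzyme plus prosubstrate; 5 h settle, compound (DMSO) added by pintool; luminescence monitored over 40 h at 37 C.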
A short description of experiment [7]: A CellTox Green Cytotoxicity Assay to monitor cytotoxicity in HepG2 cells - 24 hour (AID 1224878). Note: nearly all actives have a fitted effect of over 45% in size. Put shortly:
as §3

Experiment [8] is described as follows: A CellTox Green Cytotoxicity Assay to monitor cytotoxicity in HepG2 cells - 40 hour (AID 1224879). Note: nearly all actives have a fitted effect of over 40% in size. Put shortly:
as §3

A short description of experiment [9]: qHTS RealTime-Glo MT Cell Viability Assay in HEK293 cells - 0 hour (AID 1224880). Summed up:
as §2

Experiment [10] can be described thus: A CellTox Green Cytotoxicity Assay to monitor cytotoxicity in HEK293 cells - 32 hour (AID 1224881). Note: nearly all actives have a fitted effect of over 40% in size. Summed up: as §1
Experiment [11] in a line: A CellTox Green Cytotoxicity Assay to monitor cytotoxicity in HepG2 cells - 0 hour (AID 1224882). Note: nearly all actives have a fitted effect of over 35% in size. Summed up:
as §3

A short description of experiment [12]: A CellTox Green Cytotoxicity Assay to monitor cytotoxicity in HepG2 cells - 32 hour (AID 1224883). Note: nearly all actives have a fitted effect of over 50% in size. Put shortly:
as §3

A short description of experiment [13]: qHTS RealTime-Glo MT Cell Viability Assay in HepG2 cells - 16 hour (AID 1224885). Note: nearly all actives have a fitted effect of over 50% in size. Put shortly:
as §4

Experiment [14] can be described thus: qHTS RealTime-Glo MT Cell Viability Assay in HEK293 cells - 24 hour (AID 1224886). Note: top concentration of the series differs between compounds; nearly all actives have a fitted effect of over 50% in size. Summed up: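 Cells + reagent dispensed (600 cells/well, HEK293) → 5 h at 37 C/5% CO2 → 23 nL compound in DMSO pinned → 40 h at 37 C → luminescence read at 0, 8, 16, 24, 32, 40 h.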
Experiment [15] is described as follows: qHTS RealTime-Glo MT Cell Viability Assay in HEK293 cells - 8 hour (AID 1224887). Summed up:
as §2

Experiment [16] can be described thus: A CellTox Green Cytotoxicity Assay to monitor cytotoxicity in HEK293 cells - 16 hour (AID 1224888). Note: nearly all actives have a fitted effect of over 35% in size. Summed up: as §1
The nature of experiment [17]: qHTS RealTime-Glo MT Cell Viability Assay in HepG2 cells - 0 hour (AID 1224889). Note: nearly all actives have a fitted effect of over 50% in size. Put shortly:
as §4

Experiment [18] is described as follows: A CellTox Green Cytotoxicity Assay to monitor cytotoxicity in HepG2 cells - 8 hour (AID 1224890). Note: nearly all actives have a fitted effect of over 45% in size. Summed up:
as §3

Experiment [19] in a line: A CellTox Green Cytotoxicity Assay to monitor cytotoxicity in HEK293 cells - 8 hour (AID 1224884). Note: nearly all actives have a fitted effect of over 35% in size. Put shortly:
as §1

“And” between values parts separate entries of the source, which are not always exact repeats. Identical values can stand only once. Unmarked numbers belong to inactive results. Records with an inconclusive call do not appear. The source made the active and inactive calls. Calls come from the whole dose curve; as a rule, active = well fitted curve in the direction sought with a large enough effect in the repeat runs; inconclusive = weak or mixed curves; inactive = no such curve, though single readings can be large; an effect the other way counts as inactive or inconclusive.
% is set by controls: 0 for no effect and ±100 for the full control effect.

In the case of `C1COCCN1`, the Potency entry in experiment [1], in experiment [2], in [4], in [5], in experiment [6] and in [7] was “inactive” in each case. Also, the Potency entry in experiment [8], in experiment [9], in experiment [10], in experiment [11], in [12] and in experiment [13] was “inactive” in each case. The Potency entry in experiment [14], in experiment [15], in [16], in experiment [17] and in experiment [18] was “inactive” in each case. Besides, the max response in experiment [3] is -0.365% and -12.5% and 10.6%.
As for `CCc1cccc2c3c([nH]c12)C(CC)(CC(=O)O)OCC3` (stereo not drawn), the Potency result in experiment [1], in [2], in [4], in [5], in experiment [7] and in experiment [8] was “inactive” in each case. Also, the Potency result in experiment [9], in experiment [10], in experiment [11], in experiment [12], in [19] and in [13] was “inactive” throughout. For the same molecule, the Potency entry in [14], in [15], in [16], in [17] and in [18] was “inactive” throughout. In addition, the max response in experiment [3] was 0.853% and 0.265%.
For `C=CCCCCCCCCCC`, the Potency result in [1], in experiment [2], in experiment [4], in experiment [5], in experiment [7] and in experiment [8] was “inactive” throughout. Moreover, the Potency entry in [10], in experiment [11], in [12], in [13], in [14] and in experiment [15] was “inactive” in each case. The Potency entry in [16], in experiment [17] and in experiment [18] was “inactive” each time. Also, the max response in experiment [3] was 3.4% and -2.24%.
As for `CC(=O)Oc1c(C)c(C)c2c(c1C)CC[C@@](C)(CCC[C@H](C)CCC[C@H](C)CCCC(C)C)O2`, the Potency entry in experiment [1], in [2], in experiment [4], in experiment [5], in experiment [6] and in experiment [7] was “inactive” each time. For the same molecule, the Potency entry in experiment [10], in experiment [11], in experiment [12], in [13], in [14] and in experiment [15] was “inactive” in each case. For the same molecule, the Potency result in experiment [16], in experiment [17] and in experiment [18] was “inactive” throughout. In addition, the max response in [3] is 0.83% and -4.95%.
On to `CN(Cc1cnc2nc(N)nc(N)c2n1)c1ccc(C(=O)N[C@@H](CCC(=O)O)C(=O)O)cc1`, for which the Potency result in [1], in experiment [2], in experiment [4], in [5], in [6] and in experiment [7] was “inactive” throughout. For the same molecule, the Potency entry in experiment [8], in experiment [10], in experiment [11], in experiment [12], in experiment [19] and in experiment [13] was “inactive” throughout. For the same molecule, the Potency result in experiment [16], in experiment [17] and in [18] was “inactive” each time. Besides, the Potency in experiment [3] was 49 nM (active) and 53.5 nM (active).
For `CC(=O)Nc1ccc2c(c1)Cc1cc(NC(C)=O)ccc1-2`, the Potency result in experiment [1], in [2], in experiment [4], in [5], in experiment [6] and in experiment [7] was “inactive” throughout. Further, the Potency result in [8], in experiment [9], in [10], in [11], in experiment [12] and in experiment [13] was “inactive” each time. Besides, the Potency entry in [14], in experiment [15], in experiment [16], in [17] and in experiment [18] was “inactive” each time. In experiment [3], the max response is 1.79% and 3.64%.
As to `CNC[C@H](O)c1ccc(O)c(O)c1`, the Potency entry in experiment [1], in experiment [2], in [4], in [5], in experiment [7] and in [8] was “inactive” each time. The Potency entry in experiment [10], in [11], in [12], in experiment [13], in experiment [14] and in [15] was “inactive” throughout. Moreover, the Potency result in experiment [16], in [17] and in experiment [18] was “inactive” each time. Besides, the max response in [3] is 2.12% and 11.8%.
As for `c1ccc2c(c1)[nH]c1ccccc12`, the Potency entry in experiment [1], in experiment [2], in [4], in experiment [5], in experiment [6] and in [7] was “inactive” each time. The Potency result in experiment [10], in [11], in experiment [12], in [19], in [13] and in experiment [14] was “inactive” in each case. Also, the Potency result in [15], in [16], in experiment [17] and in [18] was “inactive” in each case. The max response in experiment [3] is -8.89%.
For the molecule `OCCNCCO`, the Potency result in experiment [1], in experiment [2], in [4], in [5], in experiment [6] and in [7] was “inactive” in each case. In addition, the Potency entry in experiment [8], in [10], in [11], in experiment [12], in [19] and in [13] was “inactive” each time. Besides, the Potency entry in experiment [14], in [15], in experiment [16], in [17] and in experiment [18] was “inactive” each time. Further, in experiment [3], the max response is 4.46% and 5.31%.

The record behind these values is PubChem BioAssay (Tox21).
